Results published in PubChem BioAssay AID1159580 (chemical genetic matrix, 2015).
Screen size: about 5,500 compounds; about 2,000 (36%) were called active. About 18% were inconclusive and are not listed. The list shows a part of the results. Values without a mark were called inactive. Rule as the data show it: active = normalized growth mostly below about 0.91 (no sharp cut-off); inconclusive = no clear call, values can overlap the other calls; inactive = mostly above about 0.92.

Assay: chemical genetic growth profiling, strain panel (AID 1159580);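 also: tested at 20 µM; growth read once vehicle control cultures reached saturation at 30 °C; 1 = growth at the plate median or of vehicle wells; lower values mean less growth of the strain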
Settings: S. cerevisiae deletion strains, growth OD
[1] = locus YDL101C, strain DUN1, stronger effect = lower value
[2] = locus YDR150W, strain NUM1, stronger effect = lower value
[3] = locus YGR078C, strain PAC10, stronger effect = lower value
[4] = locus YHR030C, strain SLT2, stronger effect = lower value

## O=[N+]([O-])c1ccc(S(=O)(=O)N2CCCCC2)cc1
Locus YAL013W, strain DEP1, stronger effect = lower value
  normalized growth: 0.994
Locus YBR229C, strain ROT2, stronger effect = lower value
  normalized growth: 0.985
Locus YCL061C, strain MRC1, stronger effect = lower value
  normalized growth: 0.976
[1]
  normalized growth: 0.977
Locus YDL134C, strain PPH21, stronger effect = lower value
  normalized growth: 1
[2]
  normalized growth: 0.962
Locus YEL061C, strain CIN8, stronger effect = lower value
  normalized growth: 0.978
[3]
  normalized growth: 1
Locus YGR229C, strain SMI1, stronger effect = lower value
  normalized growth: 1
[4]
  normalized growth: 1
Locus YHR087W, strain rtc3, stronger effect = lower value
  normalized growth: 0.994
Locus YJL187C, strain SWE1, stronger effect = lower value
  normalized growth: 0.982
Locus YJR043C, strain POL32, stronger effect = lower value
  normalized growth: 0.992
Locus YJR075W, strain HOC1, stronger effect = lower value
  normalized growth: 0.985
Locus YKL190W, strain CNB1, stronger effect = lower value
  normalized growth: 1
Locus YLR039C, strain RIC1, stronger effect = lower value
  normalized growth: 1.01
Locus YLR058C, strain SHM2 (second series), stronger effect = lower value
  normalized growth: 0.997
Locus YLR085C, strain ARP6, stronger effect = lower value
  normalized growth: 0.925
Locus YLR262C, strain YPT6, stronger effect = lower value
  normalized growth: 1.03
Locus YML094W, strain GIM5, stronger effect = lower value
  normalized growth: 0.999
Locus YMR219W, strain ESC1, stronger effect = lower value
  normalized growth: 0.989
Locus YMR263W, strain SAP30, stronger effect = lower value
  normalized growth: 0.972
Locus YMR307W, strain GAS1, stronger effect = lower value
  normalized growth: 0.943
Locus YNL128W, strain TEP1, stronger effect = lower value
  normalized growth: 1
Locus YNL153C, strain GIM3, stronger effect = lower value
  normalized growth: 0.975
Locus YNL298W, strain CLA4 (second series), stronger effect = lower value
  normalized growth: 0.991
Locus YNL322C, strain KRE1, stronger effect = lower value
  normalized growth: 0.996
Locus YNR030W, strain Alg12, stronger effect = lower value
  normalized growth: 0.989
Locus YPL055C, strain LGE1, stronger effect = lower value
  normalized growth: 0.976
Locus YPL241C, strain CIN2, stronger effect = lower value
  normalized growth: 0.991
Locus YPR135W, strain CTF4, stronger effect = lower value
  normalized growth: 0.938

## O=[N+]([O-])c1ccc(O[C@@H]2O[C@H](CO)[C@@H](O)[C@H](O)[C@H]2F)c([N+](=O)[O-])c1
Locus YAL040C, strain CLN3, stronger effect = lower value
  normalized growth: 0.994
Locus YCL061C, strain MRC1 (second series), stronger effect = lower value
  normalized growth: 0.991
[2]
  normalized growth: 0.991
Locus YDR363W, strain ESC2, stronger effect = lower value
  normalized growth: 1.03
Locus YER002W, strain NOP16, stronger effect = lower value
  normalized growth: 0.969
[3]
  normalized growth: 1.01
Locus YNL175C, strain NOP13, stronger effect = lower value
  normalized growth: 0.986
Locus YNL197C, strain WHI3, stronger effect = lower value
  normalized growth: 0.995
Locus YNL224C, strain SQS1, stronger effect = lower value
  normalized growth: 0.984
Locus YOR083W, strain WHI5 (second series), stronger effect = lower value
  normalized growth: 1.02

## O=[N+]([O-])c1ccc(ON=C2CCCCC2)c([N+](=O)[O-])c1
Locus YAR019C, strain CDC15, stronger effect = lower value
  normalized growth: 0.982
Locus YBL105C, strain PKC1, stronger effect = lower value
  normalized growth: 0.998
Locus YBR135W, strain CKS1, stronger effect = lower value
  normalized growth: 0.997
Locus YBR136W, strain MEC1, stronger effect = lower value
  normalized growth: 0.996
Locus YBR160W, strain CDC28, stronger effect = lower value
  normalized growth: 0.997
Locus YDL017W, strain CDC7, stronger effect = lower value
  normalized growth: 0.995
Locus YDL028C, strain MPS1, stronger effect = lower value
  normalized growth: 0.988
[1]
  normalized growth: 0.876 (active)
Locus YDL108W, strain KIN28, stronger effect = lower value
  normalized growth: 1
Locus YDL132W, strain cdc53, stronger effect = lower value
  normalized growth: 0.981
Locus YDL214C, strain PRR2, stronger effect = lower value
  normalized growth: 0.875
Locus YDR052C, strain DBF4, stronger effect = lower value
  normalized growth: 0.904 (active)
Locus YDR054C, strain cdc34, stronger effect = lower value
  normalized growth: 0.981
Locus YDR226W, strain ADK1, stronger effect = lower value
  normalized growth: 0.987
Locus YDR477W, strain SNF1, stronger effect = lower value
  normalized growth: 0.827
Locus YER123W, strain YCK3, stronger effect = lower value
  normalized growth: 0.722
Locus YER133W, strain GLC7, stronger effect = lower value
  normalized growth: 0.786
Locus YFL009W, strain cdc4, stronger effect = lower value
  normalized growth: 0.975
Locus YFL029C, strain CAK1, stronger effect = lower value
  normalized growth: 0.987
Locus YFR003C, strain YPI1, stronger effect = lower value
  normalized growth: 0.999
Locus YFR019W, strain FAB1, stronger effect = lower value
  normalized growth: 0.887
Locus YFR028C, strain CDC14, stronger effect = lower value
  normalized growth: 0.983
Locus YGR040W, strain KSS1, stronger effect = lower value
  normalized growth: 0.84
Locus YGR052W, strain FMP48, stronger effect = lower value
  normalized growth: 0.877
Locus YGR092W, strain DBF2, stronger effect = lower value
  normalized growth: 0.602
[4]
  normalized growth: 0.608 (active)
Locus YHR079C, strain IRE1, stronger effect = lower value
  normalized growth: 0.721
Locus YHR082C, strain KSP1, stronger effect = lower value
  normalized growth: 0.966
Locus YHR205W, strain SCH9, stronger effect = lower value
  normalized growth: 0.448 (active)
Locus YIL147C, strain SLN1, stronger effect = lower value
  normalized growth: 0.984
Locus YJL095W, strain BCK1, stronger effect = lower value
  normalized growth: 0.568
Locus YJL128C, strain PBS2, stronger effect = lower value
  normalized growth: 0.995
Locus YJL157C, strain FAR1, stronger effect = lower value
  normalized growth: 0.84
Locus YJR016C, strain ILV3, stronger effect = lower value
  normalized growth: 0.981
Locus YJR066W, strain TOR1 (second series), stronger effect = lower value
  normalized growth: 0.429 (active)
Locus YJR066W, strain TOR1, stronger effect = lower value
  normalized growth: 0.801
Locus YKL048C, strain ELM1, stronger effect = lower value
  normalized growth: 0.783 (active)
Locus YKL067W, strain YNK1, stronger effect = lower value
  normalized growth: 0.853
Locus YKL101W, strain HSL1, stronger effect = lower value
  normalized growth: 0.879
Locus YKL193C, strain SDS22, stronger effect = lower value
  normalized growth: 0.988
Locus YKL203C, strain TOR2, stronger effect = lower value
  normalized growth: 0.797
Locus YLR113W, strain HOG1, stronger effect = lower value
  normalized growth: 0.749 (active)
Locus YLR133W, strain CKI1, stronger effect = lower value
  normalized growth: 0.88
Locus YLR403W, strain SFP1, stronger effect = lower value
  normalized growth: 0.798
Locus YML070W, strain DAK1, stronger effect = lower value
  normalized growth: 0.852
Locus YMR001C, strain CDC5, stronger effect = lower value
  normalized growth: 0.989
Locus YMR205C, strain PFK2 (second series), stronger effect = lower value
  normalized growth: 0.865
Locus YMR277W, strain FCP1, stronger effect = lower value
  normalized growth: 0.989
Locus YNL006W, strain LST8, stronger effect = lower value
  normalized growth: 0.991
Locus YNL020C, strain ARK1, stronger effect = lower value
  normalized growth: 0.881
Locus YNL161W, strain CBK1, stronger effect = lower value
  normalized growth: 0.984
Locus YNL183C, strain NPR1, stronger effect = lower value
  normalized growth: 0.795
Locus YNL207W, strain RIO2, stronger effect = lower value
  normalized growth: 0.969
Locus YNL222W, strain SSU72, stronger effect = lower value
  normalized growth: 1
Locus YNL307C, strain MCK1 (second series), stronger effect = lower value
  normalized growth: 0.699
Locus YOL078W, strain AVO1, stronger effect = lower value
  normalized growth: 0.993
Locus YOL136C, strain PFK27, stronger effect = lower value
  normalized growth: 0.878
Locus YOR061W, strain CKA2, stronger effect = lower value
  normalized growth: 0.865
Locus YOR119C, strain RIO1, stronger effect = lower value
  normalized growth: 0.839
Locus YOR231W, strain MKK1, stronger effect = lower value
  normalized growth: 0.776
Locus YOR329C, strain SCD5, stronger effect = lower value
  normalized growth: 0.994
Locus YPL031C, strain PHO85, stronger effect = lower value
  normalized growth: 0.808
Locus YPL153C, strain RAD53, stronger effect = lower value
  normalized growth: 0.774
Locus YPL204W, strain HRR25, stronger effect = lower value
  normalized growth: 0.74
Locus YPL209C, strain IPL1, stronger effect = lower value
  normalized growth: 0.983
Locus YPL256C, strain CLN2, stronger effect = lower value
  normalized growth: 0.765 (active)
Locus YPR025C, strain CCL1, stronger effect = lower value
  normalized growth: 1
Locus YPR106W, strain ISR1, stronger effect = lower value
  normalized growth: 0.976
Locus YPR111W, strain DBF20, stronger effect = lower value
  normalized growth: 0.974
Strain NNK1, stronger effect = lower value
  normalized growth: 0.975
Strain TSCII, stronger effect = lower value
  normalized growth: 0.968
